Here are results for seven molecules from PubChem BioAssay (NCATS).

Assay [1] can be described thus: Cell Viability - HepG2 (AID 433; calls by dose curve;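 also: potency is read from the fitted curve at half-maximal effect; potency for ATP loss meaning cytotoxicity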). To be noted: qHTS. The essentials: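 Cytotoxicity is scored as loss of intracellular ATP in HepG2 cells exposed to compounds for 40 h. Concentration-response curves, normalized to DMSO and 100 uM tamoxifen, give AC50 values.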
A general note: In qHTS, concentration-response curves come from the screen itself.

Assay [2] can be described thus: Cell Viability - N2a (AID 540).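 Also: plate controls were DMSO alone for no effect and tamoxifen control for full effect; nearly all actives have a fitted effect of over 45% in size.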 To be noted: N2a mouse neuroblastoma cell viability; activity change, negative = cytotoxicity: at 92.2 µM (top of the series). A digest of the protocol:
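CellTiter-Glo ATP luminescence, read 20 min after reagent at room temperature, reported viability following 40 h compound treatment at 37 °C. N2a mouse neuroblastoma cells seeded 1500/well; Hill equation gave AC50.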

The nature of assay [3]: Cellular Toxicity (caspase-3) Jurkat (AID 655).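 Also: cells exposed to compound for 16 h at 37 °C before reading.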 The conditions noted are these: Jurkat caspase-3 activation, luminescence; caspase-3 activation: at 92.2 µM (top of the series), DMSO = 0%, tamoxifen = 100%. The essentials:
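Caspase 3/7 activation is scored as increased luminescence in Jurkat cells cultured with compound for 16 hours in complete medium. AC50 values come from Hill fits of qHTS concentration-response data normalized to DMSO and 100 uM tamoxifen controls.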

Assay [4] can be described thus: Cellular Toxicity (caspase-3) BJ (AID 658).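 Also: 0% = DMSO basal and 100% = 10 µM staurosporine.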 The conditions noted are these: BJ fibroblasts, luminescence, normalized: DMSO 0%, staurosporine 100%; series mostly up to 91.7 µM. A digest of the protocol:
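Plated BJ cells (1000/well) rested 5 hr, received compound for 16 hr at 37 °C, then Caspase-Glo 3/7 reagent for 1 hr at room temperature before luminescence reading.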

Assay [5] can be described thus: MultiTox-Fluor Cytotoxicity Assay - LYMP1-002 - Live Cells (AID 955). Also: % is scaled to controls: 0 for no effect and ±100 for the full control effect. The conditions noted are these: LYMP1-002 lymphoblastoid live-cell protease fluorescence viability; series mostly up to 46.1 µM. A digest of the protocol:
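After 16 h compound exposure at 37 C, live LYMP1-002 lymphoblastoid cells (2500/well) were quantified by cleavage of cell-permeant GF-AFC substrate, read at 405/510 nm after 60 min. Concentration-response fitted with Hill equation for AC50.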

Assay [6] in a line: Cell Viability - LYMP2-004 (AID 966).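 Also: plate controls were DMSO only for no effect and tetraoctylammonium bromide control for full effect; nearly all actives have a fitted effect of over 65% in size.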 The conditions noted are these: LYMP2-004 lymphoblastoid cell viability, qHTS; series mostly up to 92.2 µM. A digest of the protocol:
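AC50 values come from Hill modelling of concentration-dependent loss of intracellular ATP, measured by CellTiter-Glo luminescence. Human LYMP2-004 lymphoblastoid cells (2500/well) were exposed to compound for 24 h at 37 C.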

Assay [7] is described as follows: Cell Viability - LYMP2-011 (AID 969).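 Also: 0% = DMSO only and full inhibition = 92 µM tetraoctylammonium bromide; nearly all actives have a fitted effect of over 60% in size.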 The conditions noted are these: LYMP2-011 lymphoblastoid cells viability; series mostly up to 92.2 µM. The essentials:
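Cytotoxicity qHTS with ATP content as read-out: lymphoblastoid cells (2500/well) exposed to compound for 24 h at 37 C, then luciferase luminescence measured. Concentration-response data fitted with the standard Hill equation to give AC50.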

Assay [8] is described as follows: Cell Viability - LYMP2-002 (AID 977).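 Also: plate controls were DMSO only for no effect and 92 µM tetraoctylammonium bromide for full effect.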 The conditions noted are these: LYMP2-002 lymphoblastoid cell viability, qHTS; series mostly up to 92.2 µM. The essentials:
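In this qHTS viability screen, 2500 human lymphoblastoid cells per well receive compound for 24 hr at 37 C, and luciferase-based ATP luminescence gives the viability signal. Tetraoctylammonium bromide serves as positive control.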

Assay [9] can be described thus: Cell Viability - LYMP2-014 (AID 983).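 Also: plate controls were DMSO only for no effect and 92 µM tetraoctylammonium bromide for full effect; nearly all actives have a fitted effect of over 50% in size.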 To be noted: LYMP2-014 lymphoblastoid cells, viability qHTS; series mostly up to 92.2 µM. A digest of the protocol: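 Intracellular ATP loss, read by luciferase luminescence, measures acute cytotoxicity after 24 h compound exposure of lymphoblastoid LYMP2-014 cells (2500/well, 37 C). Concentration-response data fitted to the Hill equation for AC50.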

Assay [10] can be described thus: Cell Viability - LYMP2-016 (AID 984). Also: % is scaled to controls: 0 for no effect and ±100 for the full control effect; nearly all actives have a fitted effect of over 55% in size. The conditions noted are these: LYMP2-016 lymphoblastoid cell viability, qHTS; series mostly up to 92.2 µM. The essentials:
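Acute toxicity in a Coriell human lymphoblastoid line is scored as loss of intracellular ATP over 24 h of treatment in complete medium. CellTiter-Glo signal is fitted across concentrations with the Hill equation to give AC50.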

The nature of assay [11]: Cell Viability - LYMP2-020 (AID 986).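 Also: plate controls were DMSO only for no effect and tetraoctylammonium bromide at 92 µM for full effect; nearly all actives have a fitted effect of over 55% in size.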 The conditions noted are these: series mostly up to 92.2 µM. The essentials:
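Cytotoxicity in qHTS format: luminescent ATP readout from CellTiter-Glo after 24 h compound exposure at 37 C in complete medium. LYMP2-020 lymphoblastoid cells were seeded at 2500/well; concentration-response data fitted to the Hill equation for AC50.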

Assay [12] is described as follows: Cell Viability - LYMP2-022 (AID 987).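 Also: 0% = DMSO alone and full effect = tetraoctylammonium bromide at 92 µM; nearly all actives have a fitted effect of over 55% in size.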 The conditions noted are these: LYMP2-022 lymphoblastoid cell viability; series mostly up to 92.2 µM. The essentials: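 Cytotoxicity read as decreased cellular ATP (CellTiter-Glo luminescence, 30 min room temperature) after 24 hours compound exposure of 2500 lymphoblastoid LYMP2-022 cells/well at 37 C. Concentration-response data fitted with standard Hill equation for AC50.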

In assay [13] the target is Vitamin D3 receptor (Homo sapiens) (UniProt P11473). The assay can be described thus: qHTS assay for small molecule agonists of vitamin D receptor signaling (AID 588543; calls by dose curve;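 also: 0% = DMSO basal and 100% = reference agonist control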). The conditions noted are these: HEK293T VDR-UAS-bla, beta-lactamase ratio, 16 h; series mostly up to 76.8 µM. The essentials: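 qHTS in agonist mode: compound titrations stimulate a VDR-driven β-lactamase reporter in HEK293T cells over 16 h at 37 °C. Response normalized to 50 nM 1α,25-dihydroxyvitamin D3 = 100%, DMSO = 0%; Hill fitting gives EC50 and maximal response.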

Assay [14] has as its target Retinoic acid receptor RXR-alpha (Homo sapiens) (UniProt P19793). The assay can be described thus: qHTS assay for small molecule antagonists of retinoid X receptor alpha signaling (AID 588546; active = well fitted inhibition curve with a large enough effect in the signal ratio, with a control signal flat, not every such curve was filed as active; the % refers to the signal ratio;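 also: cells stimulated with 9-cis-retinoic acid as agonist; % is scaled to controls: 0 for no effect and ±100 for the full control effect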). The conditions noted are these: HEK293T RXRa-UAS-bla, beta-lactamase ratio, antagonist mode. A digest of the protocol:
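Beta-lactamase reporter inhibition, read as CCF4 fluorescence ratio (ex 405, em 460/530 nm) after 2 h at RT. HEK293T UAS-bla cells, 2500/well, were stimulated with 9-cis-RA at 500 or 100 nM final alongside test compound for 18 h at 37 C.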

Assay [15] concerns the target Voltage-gated inwardly rectifying potassium channel KCNH2 (Homo sapiens) (UniProt Q12809). The assay can be described thus: qHTS Assay for Small Molecule Inhibitors of the Human hERG Channel Activity (AID 588834).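 Also: lower thallium flux fluorescence means stronger hERG block; nearly all actives have a fitted effect of over 50% in size.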 Also: potency is read from the fitted curve at half-maximal effect. To be noted: U2OS BacMam hERG, FluxOR thallium flux fluorescence; series mostly up to 92.2 µM. A digest of the protocol:
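Cells were infected with hERG-BacMam virus for 4 hrs at room temperature, grown overnight, then seeded at 2000/well. After dye loading and roughly 10 min compound treatment, thallium influx was triggered and fluorescence recorded.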

Assay [16] is described as follows: qHTS assay for small molecule activators of the p53 signaling pathway (AID 651743; active = well fitted activation curve with a large enough effect in the signal ratio, not every such curve was filed as active; the % refers to the signal ratio; also: % of control where 0% means no effect). The conditions noted are these: HCT-116 p53RE-bla, beta-lactamase FRET ratio, 16 h; activation: hits give high values. A digest of the protocol:
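Agonist-mode quantitative HTS in HCT-116 cells carrying a p53-response-element beta-lactamase reporter; 16 h compound treatment at 37 C, then FRET substrate loading for 2 h at room temperature and fluorescence read.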

Assay [17] in a line: qHTS assay for cell viability of HEK293 cells (AID 743288). Also: % is scaled to controls: 0 for no effect and ±100 for the full control effect; nearly all actives have a fitted effect of over 50% in size. The conditions noted are these: ATP luminescence (CellTiter-Glo), 18 h, hits give low values. A digest of the protocol:
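Quantitative high-throughput screen: compounds were pinned onto parental HEK293 cells (2,000 per well) after a minimum 5 h settling at 37 C, incubated 18 h at 37 C, and intracellular ATP measured by luciferase luminescence.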

Assay [18] is described as follows: Cell Viability - LYMP2-023 (AID 975).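 Also: cellular ATP measured by luciferase luminescence as viability proxy; plate controls were DMSO only for no effect and 92 µM tetraoctylammonium bromide control for full effect; nearly all actives have a fitted effect of over 55% in size.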 To be noted: LYMP2-023 lymphoblastoid cell viability; series mostly up to 92.2 µM. A digest of the protocol:
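Intracellular ATP, read by CellTiter-Glo luminescence, reports viability after 24 hr compound exposure at 37 C. 2500 lymphoblastoid cells/well (LYMP2-023) seeded 5 hr beforehand; Hill fits give AC50; positive control tetraoctylammonium bromide.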

A short description of assay [19]: Cell Viability - LYMP2-025 (AID 976).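 Also: plate controls were DMSO only for no effect and tetraoctylammonium bromide control for full effect.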 To be noted: LYMP2-025 lymphoblastoid cell viability; series mostly up to 92.2 µM. A digest of the protocol: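 Cytotoxicity read as loss of intracellular ATP (luciferase luminescence) after 24 h compound treatment at 37 C. Uses LYMP2-025 lymphoblastoid cells in 1536-well format; Hill-equation modelling gives AC50; tetraoctylammonium bromide as positive control.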

Assay [20] in a line: Cell Viability - LYMP2-012 (AID 982). To be noted: LYMP2-012 lymphoblastoid cell viability qHTS; series mostly up to 92.2 µM.

Values joined by “and” are separate entries in the source; they are usually repeats but may differ in a detail not shown here. Equal entries are not always repeated. Unmarked numbers belong to inactive results. Inconclusive results are not listed. Active and inactive are the calls of the source. Unless noted, calls follow the shape of the dose curve; as a rule, active = well fitted curve in the direction sought with a large enough effect; inconclusive = small, poorly fitted or top-dose-only effect, or another doubt; inactive = no such curve, though single readings can be large; an effect the other way counts as inactive or inconclusive.

Vitamin D3 receptor (Homo sapiens), sequence (P11473 whole entry, looked up): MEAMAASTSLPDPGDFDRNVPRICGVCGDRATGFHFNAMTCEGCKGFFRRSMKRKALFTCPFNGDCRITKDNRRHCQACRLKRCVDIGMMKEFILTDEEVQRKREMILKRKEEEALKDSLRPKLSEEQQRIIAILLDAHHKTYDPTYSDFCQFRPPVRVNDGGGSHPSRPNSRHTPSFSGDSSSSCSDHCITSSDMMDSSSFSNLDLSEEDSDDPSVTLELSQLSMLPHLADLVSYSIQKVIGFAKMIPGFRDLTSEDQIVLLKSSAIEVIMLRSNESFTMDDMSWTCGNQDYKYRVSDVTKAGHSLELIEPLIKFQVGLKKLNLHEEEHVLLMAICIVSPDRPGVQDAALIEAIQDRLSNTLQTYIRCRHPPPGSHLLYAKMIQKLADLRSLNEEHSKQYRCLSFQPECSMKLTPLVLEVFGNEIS
Retinoic acid receptor RXR-alpha (Homo sapiens), sequence (P19793 whole entry, looked up): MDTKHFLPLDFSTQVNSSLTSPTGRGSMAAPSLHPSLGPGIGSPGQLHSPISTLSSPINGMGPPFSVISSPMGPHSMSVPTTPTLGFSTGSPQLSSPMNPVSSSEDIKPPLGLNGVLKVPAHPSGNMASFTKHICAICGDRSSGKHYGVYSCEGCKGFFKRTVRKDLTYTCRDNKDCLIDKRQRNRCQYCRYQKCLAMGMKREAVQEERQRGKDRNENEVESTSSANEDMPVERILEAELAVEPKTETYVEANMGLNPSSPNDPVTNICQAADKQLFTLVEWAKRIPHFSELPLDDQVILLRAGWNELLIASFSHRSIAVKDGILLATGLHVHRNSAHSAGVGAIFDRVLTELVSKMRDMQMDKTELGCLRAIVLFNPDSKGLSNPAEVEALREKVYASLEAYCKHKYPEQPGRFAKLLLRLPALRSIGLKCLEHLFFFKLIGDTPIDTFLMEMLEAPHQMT
Voltage-gated inwardly rectifying potassium channel KCNH2 (Homo sapiens), sequence (Q12809 whole entry, looked up): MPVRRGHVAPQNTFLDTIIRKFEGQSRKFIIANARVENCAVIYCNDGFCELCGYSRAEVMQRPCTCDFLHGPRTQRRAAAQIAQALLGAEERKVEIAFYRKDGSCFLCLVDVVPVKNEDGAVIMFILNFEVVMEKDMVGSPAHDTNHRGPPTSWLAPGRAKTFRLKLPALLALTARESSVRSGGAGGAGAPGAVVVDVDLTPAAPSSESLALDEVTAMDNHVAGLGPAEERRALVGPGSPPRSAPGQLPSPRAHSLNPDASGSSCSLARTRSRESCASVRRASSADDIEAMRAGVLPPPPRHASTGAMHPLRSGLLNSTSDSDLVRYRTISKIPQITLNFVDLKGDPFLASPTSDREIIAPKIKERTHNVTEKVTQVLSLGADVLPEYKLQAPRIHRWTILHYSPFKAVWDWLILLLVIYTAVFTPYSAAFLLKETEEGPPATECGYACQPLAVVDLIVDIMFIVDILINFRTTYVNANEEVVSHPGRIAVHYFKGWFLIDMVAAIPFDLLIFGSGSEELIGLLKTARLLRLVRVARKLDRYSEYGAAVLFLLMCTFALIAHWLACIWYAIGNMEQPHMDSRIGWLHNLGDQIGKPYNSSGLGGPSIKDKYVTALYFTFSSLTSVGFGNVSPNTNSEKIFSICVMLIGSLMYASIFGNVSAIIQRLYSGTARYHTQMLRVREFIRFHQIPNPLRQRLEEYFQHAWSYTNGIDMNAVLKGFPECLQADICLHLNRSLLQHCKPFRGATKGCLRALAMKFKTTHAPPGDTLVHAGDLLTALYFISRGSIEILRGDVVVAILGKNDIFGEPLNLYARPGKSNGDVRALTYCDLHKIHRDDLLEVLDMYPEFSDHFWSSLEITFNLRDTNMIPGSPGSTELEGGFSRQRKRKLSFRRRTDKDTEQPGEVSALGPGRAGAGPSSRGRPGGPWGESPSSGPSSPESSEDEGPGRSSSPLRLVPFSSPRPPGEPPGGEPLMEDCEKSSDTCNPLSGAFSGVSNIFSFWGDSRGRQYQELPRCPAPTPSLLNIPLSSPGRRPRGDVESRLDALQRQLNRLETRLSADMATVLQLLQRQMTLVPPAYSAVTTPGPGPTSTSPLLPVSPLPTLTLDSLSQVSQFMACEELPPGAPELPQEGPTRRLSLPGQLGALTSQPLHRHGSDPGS

As for `CC(C)(OOC(C)(C)c1ccccc1)c1ccccc1`, the Potency in assay [1] is more than 92 µM; in assay [15] it was 15.8 µM (active). The Potency entry in [2], in assay [6], in assay [7], in assay [8], in assay [9] and in [10] was “inactive” throughout. For the same molecule, the Potency entry in assay [11] and in assay [12] was “inactive” throughout. The caspase-3 activation in [3] was -0.0747%. For the same molecule, the molecule was classed as inactive in assay [4], in [5] and in assay [13]. Besides, the max response is 4.95% in assay [14]; -10.5% and -9.14% in assay [17]. The activation in assay [16] is -3.14% and -2.07%.
As to `CN(C)C(=O)Cl`, the Potency in [1] was more than 92 µM. The Potency result in assay [2], in assay [6], in assay [7], in assay [18], in [19] and in [8] was “inactive” throughout. In addition, the Potency entry in assay [20], in assay [10], in assay [11] and in [12] was “inactive” throughout. Further, the caspase-3 activation in assay [3] is -1.4%. In addition, the call in assay [5] and in assay [13] was inactive. The max response was 8.18% in assay [14] and 4.48% in assay [17].
`Clc1ccc(C(Cl)(Cl)Cl)cc1Cl`: in [1], the Potency is more than 92 µM. The Potency result in assay [2], in assay [6], in assay [7], in assay [18], in assay [20] and in assay [11] was “inactive” in each case. Moreover, in assay [12], the Potency entry is “inactive”. Also, the caspase-3 activation in [3] is 0.663%. Moreover, the outcome in assay [4], in assay [5] and in [13] was inactive. The max response in [14] is -3.13%; in [17], 4.98%. Moreover, in assay [16], the activation was 0.791%.
As for `O=[N+]([O-])c1cc(Cl)c(Cl)cc1Cl`, in assay [1], the Potency was more than 92 µM. Besides, the Potency result in assay [2], in assay [18], in assay [19], in assay [8], in assay [9] and in [10] was “inactive” each time. The Potency entry in [11] and in assay [15] was “inactive” throughout. The caspase-3 activation in assay [3] is 2.39%. Moreover, the outcome in assay [4] and in [13] was inactive. The max response in assay [14] is 7.08%; in assay [17], -3.86%.
Turning to `N#C/C(N)=C(/N)C#N`, the Potency in assay [1] was more than 92 µM. The Potency result in [2], in assay [6], in [7], in assay [18], in [19] and in assay [20] was “inactive” in each case. Also, the Potency entry in assay [9], in assay [10], in assay [11], in assay [12] and in [15] was “inactive” in each case. The caspase-3 activation in assay [3] is 1.12%. Also, the outcome in assay [4], in [5] and in [13] was inactive. Moreover, the activation in assay [16] is 1.55%. For the same molecule, in [17], the max response is -0.0232%.
As for `ClCCBr`, the Potency in assay [1] was more than 92 µM. The caspase-3 activation in assay [3] was 0.239%. Besides, the molecule was called inactive in assay [4] and in assay [5]. For the same molecule, the Potency entry in assay [6], in [18], in [19], in [8], in [9] and in [10] was “inactive” each time. The Potency entry in assay [11] and in assay [12] was “inactive” each time. The max response in assay [14] is -1.05%. Besides, the activation in assay [16] was 0.777%.
With `CCCCOC(C)=O`, in assay [1], the Potency was more than 92 µM. Further, the Potency result in [2], in assay [19], in assay [8], in assay [20], in assay [9] and in [10] was “inactive” each time. The Potency entry in assay [11], in [12] and in assay [15] was “inactive” throughout. For the same molecule, the caspase-3 activation in assay [3] was 1.84%. The molecule was classed as inactive in [4] and in assay [5]. The max response in [14] was 10.8%. In addition, the activation in assay [16] was -4.75%.
